HCMV inh: blocks human cytomegalovirus replication; hit rate 4.5% among 410,000; HFF cells, HCMV-luciferase reporter, 72 h; hits give low values; AID 1259415; activity change, negative = inhibition, % at 57.5 µM; in the data active means activity change below about -60%; inconclusive means no clear call, values can overlap the other calls; inactive means above about -39%
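Screen run at 2 compound doses on HFFs infected with reporter HCMV, MOI 1 PFU/cell. Luciferase activity from cell lysates at 72 h post infection gave inhibition relative to buffer-only and Salinomycin wells.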
HCV inhibitor: blocks hepatitis C virus | Potency, µM (highest dose often 41.8 µM), without a hit: at the highest dose activity change, negative = inhibition, hits mostly inhibitors | Huh7.5.1 HCVcc-Cre infection, luciferase reporter, 44 h | hit rate 3.4% among 340,000 | AID 651820; further: potency means the concentration at half of the fitted maximal effect
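Infectious HCV cell culture screen: compound-treated cells (1,000/well, pre-plated 4 h) are infected with HCVcc-Cre at roughly 0.5 moi and grown 44 h. Infection is quantified by luciferase signal after 15 min substrate incubation at room temperature.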
Lassa entry inh: blocks Lassa virus binding to or entry into cells; Potency, µM (titrated, usually from 37.9 µM), for inactives: top-dose activity change, negative = inhibition, most hits filed as inhibitors; hit rate 1.2% among 300,000; Lassa virus pseudotype entry inhibition, cell reporter; calls by dose curve; tested in HEK293 cells; further: potency means the concentration at half of the fitted maximal effect; nearly all actives have a fitted effect of over 50% in size
FBPA Giardia inh: inhibitors of Giardia lamblia fructose-1,6-bisphosphate aldolase; purified Giardia FBPA; Potency, µM (doses to about 59.6 µM), inactives show at the top dose activity, negative = inhibition, actives largely listed as inhibitors; hit rate 0.71% among 290,000; further: potency means the concentration at half of the fitted maximal effect; nearly all actives have a fitted effect of over 55% in size
Target sequence (A8B2U2 whole entry, looked up): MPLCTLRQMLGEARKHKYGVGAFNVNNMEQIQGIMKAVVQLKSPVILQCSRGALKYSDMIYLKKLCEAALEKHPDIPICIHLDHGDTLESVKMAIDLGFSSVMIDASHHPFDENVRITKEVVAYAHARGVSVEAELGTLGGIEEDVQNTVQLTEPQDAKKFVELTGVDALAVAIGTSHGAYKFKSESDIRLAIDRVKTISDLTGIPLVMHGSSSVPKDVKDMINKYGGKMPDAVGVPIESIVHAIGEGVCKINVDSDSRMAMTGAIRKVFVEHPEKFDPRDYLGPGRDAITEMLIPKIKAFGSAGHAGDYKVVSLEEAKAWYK
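40 nM FBPA preincubated 10 min at RT with compound (up to 57.5 uM final), then substrate plus GAPDH/TPI/NAD/arsenate coupling and diaphorase/resazurin added. Fluorescence read after 20 min at RT, 525/598 nm.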
FMDV inh: antivirals against foot and mouth disease virus; hit rate 1.2% among 410,000; AID 1159524; Potency, µM (titrated, usually from 57.9 µM), for inactives: top-dose activity change, negative = inhibition, most hits filed as inhibitors; FMDV antiviral cell-based qHTS; calls by dose curve; tested in HEK293T cells; further: read-out not given here; potency means the concentration at half of the fitted maximal effect; nearly all actives have a fitted effect of over 45% in size
MARV entry inh: inhibitors of Marburg virus binding or cell entry. hit rate 1.8% among 300,000. AID 540276. Marburg virus pseudotyped entry inhibition, cell reporter. Potency, µM (series often up to 37.8 µM), for inactives: at the top dose activity change, negative = inhibition, most hits filed as inhibitors; calls by dose curve; tested in HEK293 cells; further: potency means the concentration at half of the fitted maximal effect
An asterisk follows results filed as active; u = inconclusive; x = no result shown; [ ] = dose if it differs, or a comment. Only some compounds are listed: those with a hit (about 8.3% of all), similar ones and a draw of the others. Unless noted, the call rests on the fitted dose curve; in most records, active means well fitted curve in the direction sought with a large enough effect; inconclusive means small, poorly fitted or top-dose-only effect, or another doubt; inactive means no such curve, though single readings can be large; an effect the other way counts as inactive or inconclusive. On the % scale 0 is the no-effect control and ±100 the full control effect.

SMILES	HCMV inh	HCV inhibitor	Lassa entry inh	FBPA Giardia inh	FMDV inh	MARV entry inh
CCCCc1c(-c2ccccc2OC)ncn1CCc1cccc(F)c1	-10	x	x	x	u	x
CCN(CC)C(=O)c1nn(-c2ccccc2)c2c1C1CCC2(C)C1(C)C (centres undefined)	-95*	13µM*	u	11%	-24%	u
CC1(C)N=C(N)N=C(N)N1CCCCc1ccccc1	-98*	u	u	x	0%	u
COc1nc(-c2ccccc2)ccc1-c1noc(-c2cccnc2)n1	-104*	27%	32%	28%	3%	0%
Cc1ccc(Cl)cc1N1CCN(C(=O)c2cn(C)c3ccc(S(=O)(=O)N4CCCC4)cc3c2=O)CC1	6	x	-3%[46.1 µM]	x	-2%	-20%[46.1 µM]
CCN(c1ccccc1)S(=O)(=O)c1cccc(C(=O)NCC(c2ccco2)N2CCCC2)c1 (centres undefined)	-33	10µM*	5%	x	-18%	u
Cc1ccccc1Nc1c(-c2ccc(N3CCOCC3)cc2)nc2ccc(Br)cn12	19	x	-26%[46.1 µM]	x	29%	-13%[46.1 µM]
Cc1ccc(C)c(N2CCN(C(=O)c3cc4c(=O)n(Cc5ccco5)ccc4nc3C)CC2)c1	-39	x	-14%[46.1 µM]	x	u	x
CC(=O)Nc1cccc(-c2ccnc3c2CC(C(=O)NCCc2ccccc2)O3)c1 (centres undefined)	-86*	x	x	x	u	x
C=C(C)CCC(C)N1CCC(n2nccc2NC(=O)CCOc2ccccc2)CC1 (centres undefined)	-89*	-21%	u	x	-23%	-19%
Cn1c(=O)n(C)c2cc(N3CCOCC3)c(NC(=O)c3ccc(C(C)(C)C)cc3)cc21	9	x	-8%[46.1 µM]	x	-14%	3%[46.1 µM]
O=C(O)COc1cnc2ccccc2n1	-6	12%	u	0%	-3%	-1%[46.1 µM]
O=C(Nc1cccc(Br)c1)N1CCC(CN2CCCCCC2)CC1	-9	x	u	x	13%	x
Cc1ccc(S(=O)(=O)N2CCN(c3cc4c(cc3[N+](=O)[O-])n(C)c(=O)n4C)CC2)cc1	-18	u	u	-5%	x	23µM*
Cc1ccc(O)c(C(=O)c2cnn(C(=O)COc3ccc(Cl)cc3)c2)c1	-61*	-1%	-15%	10%	-4%	-1%
CN1CCN(C2=C(Cl)C(=O)N(C3CCCCC3)C2=O)CC1	-95*	u	1%	-8%	-23%	17%
CCn1c(C)c(C)c2cc(C(=O)NCCc3ccco3)ccc21	22	16µM*	x	-2%	32%	x
CN(C)c1ccc(C(=O)c2ccccc2)cc1	41	-23%	5%	11%	20%	7%
CC(=O)C1CCC2C3CC(C)C4=CC(=O)CC[C@@]4(C)C3C(O)C[C@@]12C (some centres undefined)	x	x	x	6%	-14%	x
O=S(=O)(NCCc1nnc2ccc(SCc3ccccc3Cl)nn12)c1ccccc1	-16	x	-24%[46.1 µM]	x	-8%	x
Cc1cc(C)cc(-n2c(SCC(=O)NCc3ccc4c(c3)OCO4)nc3ccccc3c2=O)c1	u	2%	6%	8%	-10%	u
CC(=O)N1CCC2(CC1)CN(C(=O)Nc1cccc(C#N)c1)C2	x	x	x	0%	4%	x
COc1ccc(S(=O)(=O)Nc2ccc3ccccc3c2)cc1C	-13	11µM*	-4%	-2%	22%	u
O=C(c1cc(-c2ccc(Cl)cc2Cl)on1)N1CCCC1	-20	-5%	3.5µM*	7%	-43%	u
COc1ccc(OC)c(S(=O)(=O)N2CCC(C(=O)Nc3cccc(C)c3)CC2)c1	-61*	-14%	3%	2%	x	-27%
SMILES	HCMV inh	HCV inhibitor	Lassa entry inh	FBPA Giardia inh	FMDV inh	MARV entry inh
COc1ccc(C(=O)Nc2ccc(/C(C)=N/NC(=O)c3ccccc3O)cc2)cc1OC	-3	u	13%	-1%	-4%	13µM*
Cc1ccc(NC(=S)NCc2ccc(S(N)(=O)=O)cc2)cc1Cl	-81*	-29%	16%	-9%	-10%	-5%[46.1 µM]
Cc1nn(C2CCS(=O)(=O)C2)c(Cl)c1/C=C/C(=O)OCC(=O)c1cc(C)n(-c2ccc(F)cc2)c1C (centres undefined)	-86*	4µM*	u	-2%	u	u
COc1c(C(=O)Nc2ccc(CN3CCOCC3)cc2)cc2ccccc2c1Br	4	13µM*	-24%	x	u	11%
COc1ccc(CC(=O)NCc2ccc3c(c2)CCN3C(=O)c2ccc(C)cc2)cc1OC	-17	x	-25%[46.1 µM]	x	-23%	x
Cc1ccc(NC(=O)COC(=O)c2ccc(OC(F)F)cc2)cc1S(=O)(=O)N1CCCCC1	-12	-20%	x	x	-21%	x
Cn1c(SCC(=O)Nc2nc3ccccc3s2)ncc(C(=O)Nc2ccc(Cl)cc2)c1=O	-23	x	26%[46.1 µM]	x	2%	x
COC(=O)c1c(OCC2CCCN(C)C2)cc(=O)n2c1CCN(Cc1ccc(OC)c(O)c1)CC2 (centres undefined)	x	x	x	x	-6%	x
Cc1nc2ccc(C(=O)N3CCOc4ccc(CN5CCOCC5)cc4C3)cc2nc1C	x	x	x	x	1%	x
CCn1ccc2cc(S(=O)(=O)N3CCCN(C(=O)NCC(C)C)CC3)ccc21	9	x	-17%[46.1 µM]	x	-26%	x
CCC1=C2CC[C@H]3C(=O)N(c4ccccc4)C(=O)[C@H]3[C@H]2[C@@]2(C)C(=O)N(CC(=O)OC)C(=O)N2C1=O	x	x	x	8%	x	x
CC(C)c1ccc(C(=O)NC2=NCCS2)cc1	68	11%	16µM*	-1%	-13%	7.3µM*
Cc1cc(C)c(/C=C/c2onc(C)c2S(=O)(=O)N2CCC(C(=O)Nc3ccc(Cl)c(C(F)(F)F)c3)CC2)c(C)c1	-97*	x	25%[46.1 µM]	x	u	x
COC(=O)C1=C(C(=O)OC)[C@@H]2N(C)c3ccccc3[C@@]23C[C@@H](C(=O)OC)N(C(=O)Nc2cccc(C#N)c2)C3=N1	x	x	x	x	x	27%[14.2 µM]
O=c1cc(CCl)[nH]c2nc3ccccc3n12	-22	-2%	x	-6%	-10%	x
COC(=O)C1=C(C(=O)OC)[C@@H]2N(C)c3ccccc3[C@@]23CCC(=O)N(Cc2ccc(OC)cc2)C3=N1	x	x	x	x	x	-9%[14.2 µM]
S=C(NCc1ccco1)Nc1cc(Cl)c(Cl)cc1Cl	u	25µM*	-17%	-1%	0%	-18%
O=C(O)COc1ccc(Br)cc1/C=N/O	-20	17%	4%	24%	8%	15%
O=C(Nc1nc2ccccc2[nH]1)c1ccccc1OC(F)F	80	-13%	u	-18%	-39%	u
Cc1ccc(F)c(C2C3C=CCC(c4ccccc4)C3C(=O)N2Cc2ccccc2)c1 (centres undefined)	x	x	x	-2%	x	x
COC(=O)c1cc(OC)c(OC)cc1NC(=O)c1ccc2c(c1)CCN2S(=O)(=O)c1ccccc1	6	x	0%[46.1 µM]	x	-15%	u
O=C(CNc1cccc(F)c1)Nc1cccc(S(=O)(=O)N2CCCCC2)c1	4	u	-9%	x	17%	1%[46.1 µM]
